# Source: PubChem (National Center for Advancing Translational Sciences (NCATS))
# GLP-1R agonist – agonists of human GLP-1 receptor; P43220; HEK293 GLP-1R CRE-luciferase, luminescence, 4-6 h; cells express a hypersensitive GLP-1R form; Potency, µM (top dose mostly 45.6 µM), most hits filed as activators; 0.007% of 380,000 active
# GLP-1R inv ag – inverse agonists of human GLP-1 receptor; HEK293 GLP-1R CRE-luciferase, luminescence, 24 h; GLP-1R form is constitutively active; Potency, µM (top dose mostly 38.3 µM), most hits filed as inhibitors; 1.6% of 410,000 active; further: nearly all actives have a fitted effect of over 55% in size
#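 Inverse agonists were sought by their lowering of basal cAMP reporter luciferase output in HEK293 cells stably carrying constitutively active human GLP-1R, after 24 h compound treatment.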
# GLP1R cytotox – cytotoxicity in counter-screen for GLP-1R inverse agonists. HEK293 cAMP-luciferase reporter cells, luminescence, 24 h. Potency, µM (titrated, usually from 38.3 µM), hits mostly inhibitors. 0.13% of 410,000 active. AID 624418;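 further: loss of luciferase light is scored as toxicity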
#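 Cells in DMEM/10% Nu serum/1% pen-strep, 1536-well format. Pre-incubated 12 h, dosed with 23 nL compound, incubated a further 24 h. Luciferase detection, 12 min at room temp, luminescence.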
# LDHA inh – blocks human lactate dehydrogenase A. purified LDHA, NADH/diaphorase-resazurin fluorescence; active compounds read low. activity change, % (values are at about 110 or 230 µM). 0.15% of 480,000 active. P00338; in the data active means activity change below about -30%; inconclusive means mostly about -25% to -30%
#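 LDH5 2 nM; NADH 0.06 mM, pyruvate 0.2 mM; 200 mM Tris pH 7.4, EDTA, Tween-20; 5 min RT. Detection: diaphorase 0.133 mg/mL + resazurin 37 µM, fluorescence ex540/em590 at 0 and 20 min; normalized to enzyme-free and DMSO wells.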
# p53 reactivation – mutant p53 re-activation in reporter cells | H1299 p53-A138V BP100-luciferase reporter, luminescence, 24 h | Potency, µM (top dose mostly 92.2 µM), most hits filed as activators | 0.063% of 320,000 active; further: nearly all actives have a fitted effect of over 45% in size
#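 p53-null H1299 cells stably carrying temperature-sensitive p53-A138V and a BP100-luciferase reporter were pinned with compounds (4-point, 1:5 series) and held 24 hrs at 37 deg C. Luminescence was read 10 min after detection reagent.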
# ClpP mod – qHTS Assay for Activators of ClpP | 1.9% of 340,000 active | purified B. subtilis ClpP, FRET peptide cleavage, 20 min | Potency, µM (top dose mostly 57.5 µM); active means well fitted falling curve with a large enough effect; inconclusive means small, poorly fitted or top-dose-only effect; inactive means no such curve, though single readings can be large or run the other way; further: the source files actives as falling curves though it sought activators and does not explain the sign; nearly all actives have a fitted effect of over 65% in size
#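 Purified B. subtilis ClpP, 10 microg/mL final in Tris/HCl pH8 with KCl, BSA, glycerol and Tween-20, cleaved an Abz/nitrotyrosine-quenched decapeptide. Fluorescence (ex 320, em 430) was read at 0 and 20 min at room temperature. Delta was normalized to 5.8 microM ADEP and DMSO/no-enzyme controls.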
# A number is an active result; n = inactive; u = inconclusive; x = not tested or not shown; ! = not active in a repeat; [ ] = dose if it differs, or a comment. This is a sample that favours compounds with a hit; in the whole collection about 2.9% have one here. Unless noted, the call rests on the fitted dose curve; in most records, active means well fitted curve in the direction sought with a large enough effect; inconclusive means small, poorly fitted or top-dose-only effect, or another doubt; inactive means no such curve, though single readings can be large; an effect the other way counts as inactive or inconclusive.
SMILES,GLP-1R agonist,GLP-1R inv ag,GLP1R cytotox,LDHA inh,p53 reactivation,ClpP mod
COc1cc(/C=C(/C#N)C(=O)Nc2ccccc2C(F)(F)F)ccc1OCc1ccc(F)cc1,x,x,x,n,x,x
COc1ccc(C(=O)NCc2ccccc2)cc1,x,x,x,n,x,x
O=C(Oc1cc(-c2ccccc2)no1)c1ccc(Cl)cc1,n,n,n,n,n,40µM
COC(=O)c1cc(-c2c(C)oc3cc(OC(C)C)ccc3c2=O)c(C)o1,n,n,n,n,n,n
Cc1ccc(Cn2nnnc2CN2CCC(c3nc4ccc(Cl)cc4[nH]3)CC2)cc1,n,11µM,n,n,n,n
COCCNC(=S)N(CCc1c(C)[nH]c2ccc(OC)cc12)Cc1cccnc1,n,n,n,n,n,n
O=C(Nc1ccc2c(ccn2CCN2CCOCC2)c1)C1CC1,x,x,x,n,x,x
Cc1ccc(NC(=O)C(c2ccccc2)N(C)C)cc1Cl (centres undefined),n,5µM,n,n,n,n
CCN(CC)C(=O)Cn1cc(S(=O)(=O)Cc2cccc([N+](=O)[O-])c2)c2ccccc21,n,n,n,n,n,x
CCN(C(=O)c1ccc(Cl)cc1[N+](=O)[O-])c1ccccc1C,n,u,n,n,n,x
COc1ccc(OC)c(C2C(C(=O)Nc3ccc(C)cc3C)=C(C)Nc3c(C(=O)Nc4ccc(F)cc4)cnn32)c1 (centres undefined),x,u,n,n,x,u
CC1(C(=O)NCc2cccc3ccccc23)CCN1Cc1ccc2ccccc2c1 (centres undefined),n,u,n,n,x,n
COC(=O)N/N=C/c1cc(Cl)c(OCc2ccccc2F)c(OC)c1,n,10µM,n,n,n,x
Cc1ccccc1NC1=C/C(=N\S(=O)(=O)c2ccc(C(=O)O)cc2)c2ccccc2C1=O,n,8.9µM,u,n,n,x
COc1ccc(-c2nc(CCNC(=O)c3ccccc3)cs2)cc1OC,x,n,n,n,x,25.1µM
COc1ccc(NC(=O)CSc2nc(N)c(NC(=O)c3ccccc3F)c(=O)[nH]2)cc1,n,n,n,n,n,n
C/C(=N\NC(=S)NCc1ccccc1)c1cccs1,n,u,3.5µM,n,n,x
Cc1ccc(NCc2cccn2-c2nnc(N3CCC(C(=O)NCCc4ccc(Cl)cc4)CC3)s2)cc1,x,10µM,n,n,x,n
COc1cccc(/C=N/Nc2nc(Nc3ccccc3)nc(-n3nc(C)cc3C)n2)c1O,n,u,u,n,n,n
CCOC(=O)c1cn(CC(=O)Nc2cccc(Cl)c2C)nn1,n,n,n,n,n,35µM!
O=C(/C=C/c1ccc(Cl)cc1Cl)OCC(=O)N1CCCC1,n,n,n,n,u,n
O=c1c(C=Nc2cccc(C(F)(F)F)c2)c[nH]n1-c1cccc(Cl)n1,n,n,n,n,n,n
C[C@@H]1CN([C@@H](C)CO)C(=O)c2ccccc2-c2ccccc2CO[C@@H]1CN(C)S(=O)(=O)c1ccc(C(F)(F)F)cc1,n,10µM,n,n,x,n
Cc1ccc(C(c2cccc(Br)c2)c2c(C)[nH]c3ccccc23)s1 (centres undefined),x,10µM,n,n,x,n
Cc1ccc(N2C(=O)C3C(C2=O)C(C(=O)c2ccc(Cl)cc2)N2CCCC32)cc1 (centres undefined),n,n,n,n,u,n
SMILES,GLP-1R agonist,GLP-1R inv ag,GLP1R cytotox,LDHA inh,p53 reactivation,ClpP mod
Cc1nc2c(sc(=S)n2Cc2ccco2)c(=O)n1CC(=O)Nc1ccc(F)cc1,n,n,n,n,n,n
CC(NC(=O)CN(c1ccc(Cl)cc1Cl)S(=O)(=O)c1ccccc1)c1ccccc1 (centres undefined),x,8.9µM,n,n,x,n
CC1=C(C(=O)Nc2ccc(C)cc2C)C(c2cc(Br)ccc2F)n2ncc(C(=O)Nc3ccc(C)cc3)c2N1 (centres undefined),x,n,n,n,x,20µM
Cc1c(C)n(Cc2ccccc2)c2ncnc(NCCCN(C)C)c12,n,u,n,n,n,n
COc1ccc2[nH]c(=O)c(CN(CCN3CCCC3)C(=O)Nc3ccccc3Cl)cc2c1,n,u,n,n,n,31.6µM
COc1cc(NC(=O)C2CCCCC2)c(OC)cc1NC(=O)CN1CCCCC1,n,2.51µM,u,n,n,n
Cc1ccc2nc(C3CCCN(C(=S)Nc4cccc(C)c4C)C3)[nH]c2c1 (centres undefined),n,u,11µM,n,n,n
C=C(C)C(=O)OCC(C)C,n,n,n,n,n,n
O=C(c1ccc(Cl)c(S(=O)(=O)N2CCOCC2)c1)N(Cc1nnc(-c2ccccc2Cl)o1)C1CC1,n,n,n,n,n,22.4µM
Cc1cc(C)n2nc(SCc3cc(=O)oc4cc(C)c(C)cc34)nc2n1,x,x,x,x,n,x
Cc1ccc(S(=O)(=O)N2CCOC2C(Cl)(Cl)Cl)cc1 (centres undefined),n,10µM,n,n,n,n
CCNC(=O)C1(C)CCCN(Cc2ccc3ccccc3c2Br)C1 (centres undefined),n,u,n,n,x,n
CC(C)(C)c1ccc(OCCCCCCN2CCNCC2)cc1,n,4µM,u,n,x,x
Cc1cc(OCc2nn[nH]n2)c2c(C)c(Cc3ccccc3)c(=O)oc2c1,n,n,n,n,n,32µM
COc1ccc(/C=N/NC(=O)c2cccnc2)c2ccccc12,n,u,n,n,n,x
COc1ccc(NC(=O)CN(C)C(=O)/C=C/c2ccc(OCc3ccccc3)cc2)cc1,n,n,u,n,n,28µM
COc1ccc(NC(=O)CN(Cc2ccccc2)S(=O)(=O)c2ccc(C)cc2)cc1Cl,x,10µM,n,n,x,n
Cc1ccc(NC(=O)N2CC=C(c3c[nH]c4ccccc34)CC2)cc1Cl,x,u,n,n,x,n
O=C(Nc1nnc(C2=COCCO2)o1)c1ccc(S(=O)(=O)N2CCOCC2)cc1,n,n,n,n,n,n
COc1ccc(OC)c(/C=C/C(=O)N(C)CC(=O)Nc2cc(C)ccc2C)c1,n,n,n,n,n,n
COc1ccc(N(C)S(=O)(=O)c2cccc(C(=O)N3CCN(Cc4ccc5c(c4)OCO5)CC3)c2)cc1,n,u,n,n,n,n
CC1CC=C(c2ccccc2)C(=S)N1 (centres undefined),n,10µM,u,n,n,x
CCCC1=Nc2cc(C(=O)NCC(C)c3ccccc3)ccc2Sc2ccccc21 (centres undefined),n,3.2µM,u,n,x,n
C=CCn1cc(-c2cccc(Cl)c2)cc(C#N)c1=O,n,n,n,n,n,28µM
CCc1cccc(C)c1NC(=O)C1CN(S(=O)(=O)c2ccccc2)CCN1S(=O)(=O)c1ccccc1 (centres undefined),n,n,n,n,n,25µM
